Compounds with a hit are over-represented: about 3.2% of the library has one in this group of screens.
esBAF inh: SWI/SNF esBAF complex inhibition; AID 602393; reporter increase, % at 12.5 µM; mouse ES cells, Bmi1-luciferase knock-in reporter, 24 h; 100% = twice the neutral-well signal; 2% of 350,000 active; in the data active means activation above about 40%; inconclusive means no clear call, values can overlap the other calls;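 further: a rise in the Bmi1 reporter signal indicates esBAF inhibition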
dFosB act: activators of mouse delta FosB homodimer; P13346; purified delta FosB, TAMRA-CDK5 oligo fluorescence polarization; percent of positive-control signal above neutral wells; activation, % at 25 µM; 0.99% of 340,000 active;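 active means mean activation above about 17%, with every replicate also reaching it, limit read from the data, passing the limit was not always enough; inconclusive means only one of the two conditions met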
Rtt109 HAT inh: inhibitors of Candida albicans Rtt109/Vps75 histone acetyltransferase | Q5AAJ8 | purified Rtt109/Vps75, ThioGlo CoA-SH fluorescence, 4 h | inhibition, % at 34.9 µM | 0.16% of 330,000 active | AID 540336;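 active means inhibition of at least 50% in every replicate; inconclusive means best replicate reaches 50% inhibition but some replicates fall short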
Target sequence (Q5AAJ8 whole entry, looked up): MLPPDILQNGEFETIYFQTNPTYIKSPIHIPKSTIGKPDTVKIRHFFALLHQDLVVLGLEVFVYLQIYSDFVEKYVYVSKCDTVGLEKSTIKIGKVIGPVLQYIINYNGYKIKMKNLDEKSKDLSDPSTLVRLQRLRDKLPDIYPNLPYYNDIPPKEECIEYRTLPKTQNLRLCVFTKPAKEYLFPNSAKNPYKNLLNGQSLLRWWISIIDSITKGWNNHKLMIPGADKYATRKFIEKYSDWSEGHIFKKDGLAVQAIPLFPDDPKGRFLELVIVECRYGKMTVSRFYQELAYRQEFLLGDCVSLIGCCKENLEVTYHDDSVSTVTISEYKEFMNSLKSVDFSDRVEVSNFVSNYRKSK
CDK5 inh: blocks human CDK5/p35 kinase activity. Recombinant CDK5/p35, ADP-Glo luminescence, 60 min. AID 488839. Q00535+Q15078. inhibition, % at 10 µM. 0.01% of 330,000 active;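 active means highest replicate inhibition of at least 50% and at least 75% of replicates reaching 50%; inconclusive means only one of the two criteria met; inactive means both criteria failed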
SMARCA2 act: increases SMARCA2 function in MMTV reporter cells. 1% of 370,000 active. MG213 cells, MMTV-luciferase reporter, dexamethasone, overnight. activation, % at 9.1 µM; in the data active means activation above about 7.8%
DYRK1A inh: inhibitors of rat Dyrk1A kinase | ADP-Glo luminescence, NFATc1 peptide | 0.43% of 310,000 active | AID 504441 | Q63470 | inhibition, % at 12.5 µM; in the data active means inhibition above about 50%
Numbers stand for hits; i = inactive; ? = inconclusive; nt = no result given.

SMILES	esBAF inh	dFosB act	Rtt109 HAT inh	CDK5 inh	SMARCA2 act	DYRK1A inh
COC(=O)c1[nH]c2ccc(Cl)cc2c1NC(=O)Oc1ccccc1	58	i	i	i	i	i
CCOc1ccc(-c2noc(-c3csc([C@@H]4C[C@H](O)[C@@H](CO)O4)n3)n2)cc1	81	nt	nt	nt	i	nt
Oc1ccccc1Nc1nc(NCc2ccccc2)c2ccccc2n1	nt	84	i	i	i	i
Cn1c(=O)c2cc(S(=O)(=O)NC(C(=O)NCc3cccnc3)c3ccccc3)ccc2n(C)c1=O (stereo unspecified)	i	i	i	i	i	i
CCOC(=O)c1c(C)[nH]c(N=Nc2ccccc2)c1C	88.8	i	i	i	i	i
C[C@@H]1CN([C@H](C)CO)C(=O)c2cccc(NC(=O)c3cnccn3)c2O[C@H]1CN(C)Cc1ccc2c(c1)OCO2	i	nt	nt	nt	nt	nt
C=CCNC(=O)COc1ccccc1C#N	nt	i	i	i	i	i
O=[N+]([O-])c1cccc(-c2cnc3ccccc3n2)c1	52.1	i	i	i	i	i
Cc1ccc(C(=O)CCC2CCCC2=O)cc1 (stereo unspecified)	57	i	i	i	i	i
Cc1ccccc1-c1cc2nc(NCc3ccccc3)n(C)c(=O)c2s1	i	nt	nt	nt	i	nt
CCCN(C)C[C@@H]1Oc2ncc(C#CCC(C)C)cc2C(=O)N([C@H](C)CO)C[C@H]1C	i	nt	nt	nt	nt	nt
COc1ccc(S(=O)(=O)N(C)C[C@@H]2OCCCC[C@H](C)Oc3ccc(NC(=O)Nc4ccc(C(F)(F)F)cc4)cc3C(=O)N([C@H](C)CO)C[C@@H]2C)cc1	i	nt	nt	nt	nt	nt
C[C@H](CO)N1C[C@H](C)[C@H](CN(C)C(=O)Nc2ccccc2)Oc2c(NS(=O)(=O)c3ccccc3)cccc2C1=O	i	nt	nt	nt	nt	nt
O=C(N[C@H]1CC[C@H](CCNC(=O)C2CCCCC2)O[C@H]1CO)c1ccccn1	i	nt	nt	nt	nt	nt
COc1ccc2oc(=Nc3cc(F)ccc3F)c(C(N)=O)cc2c1	nt	i	i	i	i	i
Cc1cccc(C(=O)Nc2nc3ccc(S(C)(=O)=O)cc3s2)c1	46	i	i	i	i	i
c1ccc(OCc2nc(-c3ccccc3)no2)cc1	68	i	i	i	i	i
CCOc1ccccc1C1c2[nH]c3ccccc3c2C[C@H]2C(=O)N(C3CCN(Cc4ccccc4)CC3)CC(=O)N12 (stereo partly specified)	i	63	i	i	i	i
O=C(O)c1ccc(NC(=S)NC(=O)c2ccc3ccccc3c2)cc1	40.8	i	i	i	i	i
COc1ccc(OC)c(C2c3[nH]c4ccccc4c3C[C@H]3C(=O)N(C4CC4)CC(=O)N23)c1 (stereo partly specified)	i	i	i	i	i	i
O=c1c2sc(-c3ccccc3)cc2nc2n1CCCCC2	nt	i	i	i	i	i
Fc1cccc(Nc2ncnc3c2cnn3-c2ccccc2)c1	57	i	i	i	i	i
NC(=S)NN=C1c2cc(OCCN3CCOCC3)ccc2-c2ccc(OCCN3CCOCC3)cc21	nt	39	i	i	i	i
Cc1cc(Cl)c2oc(C(=O)NCCN3CCCCC3CO)c(C)c2c1 (stereo unspecified)	i	i	i	i	i	i
O=C(Nc1ccc2ccccc2c1)c1cc(F)c(F)cc1Cl	78	i	i	i	i	nt
SMILES	esBAF inh	dFosB act	Rtt109 HAT inh	CDK5 inh	SMARCA2 act	DYRK1A inh
C[C@@H]1CN([C@@H](C)CO)C(=O)c2cc(Br)cnc2O[C@@H]1CN(C)C(=O)c1ccccc1F	i	nt	nt	nt	nt	nt
CCc1ccc2c(c1)C(c1ccncc1)=NNC(c1ccccc1)=N2	48	i	i	i	i	i
COc1cccc(/C=C/c2ccc3cccc(O)c3n2)c1OC	69	i	i	i	i	i
CCn1cc(Br)c(C(=O)Nc2ccc(Cl)c(Cl)c2)n1	65	i	i	i	i	i
Cc1ccccc1C1c2[nH]c3ccccc3c2C[C@H]2C(=O)N(C3CCN(Cc4ccccc4)CC3)CC(=O)N12 (stereo partly specified)	i	76	i	i	i	i
N/C(=N\OC(=O)c1ccc(Br)cc1)c1cccc([N+](=O)[O-])c1	72	i	i	i	i	i
Cc1ccsc1C(=O)OCc1nnc(-c2ccccc2)o1	63	i	i	i	i	i
CCOc1ccc(Nc2c3ccccc3nc3ccccc23)cc1	i	86	i	i	i	nt
CNC[C@H]1Oc2ncc(Br)cc2C(=O)N([C@H](C)CO)C[C@H]1C	i	nt	nt	nt	nt	nt
NC(=O)C1CCN(c2nc(-c3ccccc3C(F)(F)F)cs2)CC1	68	i	i	i	i	i
C[C@@H]1CN([C@H](C)CO)C(=O)CCCn2cc(nn2)CO[C@H]1CN(C)Cc1cccc(C(=O)O)c1	i	nt	nt	nt	nt	nt
CCCNC(=O)c1oc2ccc3c(c2c1C)C=CC(C)(C)O3	56	i	i	i	i	i
Cc1nn(-c2ccccc2)cc1C(=S)Nc1ccccc1	49	i	nt	i	i	i
C[C@H]1CN([C@@H](C)CO)C(=O)c2cccc(NC(=O)Nc3cccc4ccccc34)c2O[C@H]1CN(C)C(=O)Nc1ccccc1	i	nt	nt	nt	nt	nt
Cc1ccc(C(=O)/C=C/c2ccc(-c3ccc(C)cc3)o2)cc1	nt	i	i	i	i	i
C[C@@H]1CN([C@H](C)CO)C(=O)c2cc(NC(=O)Nc3cccc4ccccc34)ccc2O[C@@H]1CN(C)S(=O)(=O)c1ccc(Cl)cc1	i	nt	nt	nt	nt	nt
CCCCc1c(C)nc2ccc(C(=O)OCC)cc2c1Cl	nt	i	i	i	i	i
O=C(Cc1cccs1)NCc1cc(Cl)cc(Cl)c1	?	i	i	i	i	nt
O=c1oc(CCO)cc2ccc(-c3ccc4[nH]ccc4c3)cc12	50.0	i	i	i	i	i
CN(C(=O)CSc1ncnc2sccc12)C1CCCCC1	75	i	i	i	i	i
O=C(Cc1cccnc1)N[C@@H]1CC[C@@H](CCNS(=O)(=O)c2ccccc2Cl)O[C@@H]1CO	i	nt	nt	nt	nt	nt
Cc1noc(C)c1S(=O)(=O)N(C)C[C@@H]1Oc2ccc(NC(=O)CCC(F)(F)F)cc2CC(=O)N([C@@H](C)CO)C[C@H]1C	i	nt	nt	nt	nt	nt
COc1ccc(-c2cc3ccc(OCC(C)=O)cc3oc2=O)cc1OC	47	i	i	i	i	i
COCC(=O)N(C)C[C@@H]1Oc2cc(-c3ccc(C)cc3)ccc2S(=O)(=O)N([C@@H](C)CO)C[C@@H]1C	i	nt	nt	nt	nt	nt
O=C(N/N=C/c1cccc(OCc2ccccc2)c1)c1cccs1	46	i	i	i	i	i
COc1cc(C(=O)N(C)CCOc2ccccc2)ccc1OCC(=O)Nc1cccc(C(F)(F)F)c1	i	i	i	i	i	i
Cc1cc(C)cc(NC(=O)Cn2nnc(C(=O)NCCc3ccccc3)c2N)c1	i	82.9	i	i	i	i
